Results on 21 compounds are retold here after PubChem BioAssay (NCATS).

Assay [1] in a line: qHTS of pediatric cancer cell lines to identify multiple opportunities for drug repurposing: Primary screen for LAN-5 cells (AID 1347100). Also: potency is read from the fitted curve at half-maximal effect.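 As to activity change, negative = cytotoxic: plate controls were DMSO neutral control for no effect and bortezomib positive control for full effect.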 In outline: (§1)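 Cells (500-1,000/well) in growth media were settled 5 h at 37 degrees C, then given compounds for 48 h. Viability was read as CellTiter-Glo luminescence. Primary runs used MIPE at 11 points (0.78 nM-46 µM) and NPC at 8 points (0.59 nM-46 µM); follow-ups used 11 points.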

A short description of assay [2]: qHTS of pediatric cancer cell lines to identify multiple opportunities for drug repurposing: Primary screen for BT-12 cells (AID 1347101).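 Also: plate controls were DMSO for no effect and bortezomib positive control for full effect; nearly all actives have a fitted effect of over 25% in size.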 In outline: (§2)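 Cells (500-1,000/well) rested 5 h, then received compounds for 48 h; metabolically active cells were measured by CellTiter-Glo luminescence. Final concentrations spanned up to 46 µM (MIPE, 11-point) or 0.59 nM-46 µM (NPC, 8-point) in primary screens, 11-point in follow-ups.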

Assay [3] can be described thus: qHTS of pediatric cancer cell lines to identify multiple opportunities for drug repurposing: Primary screen for Rh18 cells (AID 1347102). Also: % is scaled to controls: 0 for no effect and ±100 for the full control effect; nearly all actives have a fitted effect of over 65% in size. In outline: as §1
A short description of assay [4]: qHTS of pediatric cancer cell lines to identify multiple opportunities for drug repurposing: Primary screen for OHS-50 cells (AID 1347103).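 Also: plate controls were DMSO neutral control for no effect and bortezomib positive control for full effect; nearly all actives have a fitted effect of over 40% in size.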 In outline:
as §2

A short description of assay [5]: qHTS of pediatric cancer cell lines to identify multiple opportunities for drug repurposing: Primary screen for RD cells (AID 1347104).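 Also: plate controls were DMSO for no effect and bortezomib for full effect; nearly all actives have a fitted effect of over 55% in size.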 In outline: (§3)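 ATP-based luminescence (CellTiter-Glo) quantifies viability after a 48-hour exposure. Compounds are dosed across 8 or 11 final concentrations; DMSO and 2.3 µM bortezomib serve as controls.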
Assay [6] can be described thus: qHTS of pediatric cancer cell lines to identify multiple opportunities for drug repurposing: Primary screen for MG 63 (6-TG R) cells (AID 1347105). Also: % is scaled to controls: 0 for no effect and ±100 for the full control effect; nearly all actives have a fitted effect of over 50% in size. In short, it runs like this:
as §3

A short description of assay [7]: qHTS of pediatric cancer cell lines to identify multiple opportunities for drug repurposing: Primary screen for control Hh wild type fibroblast cells (AID 1347106).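 Also: series mostly up to about 46 µM; % is scaled to controls: 0 for no effect and ±100 for the full control effect; a drop in luminescence marks cytotoxicity and a rise apparent proliferation; nearly all actives have a fitted effect of over 55% in size.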 In outline: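 Viability after 48 h compound treatment at 37C, 500-1,000 cells/well, read as ATP luminescence with CellTiter-Glo. Primary screens used 11-point (MIPE, 0.78 nM-46 µM) or 8-point (NPC, 0.59 nM-46 µM) final concentrations; follow-up screens used 11-point dilutions.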

Assay [8] in a line: qHTS of pediatric cancer cell lines to identify multiple opportunities for drug repurposing: Primary screen for Rh30 cells (AID 1347107). Also: series mostly up to about 46 µM; % is scaled to controls: 0 for no effect and ±100 for the full control effect; nearly all actives have a fitted effect of over 75% in size. In short, it runs like this:
as §1

The nature of assay [9]: qHTS of pediatric cancer cell lines to identify multiple opportunities for drug repurposing: Primary screen for Rh41 cells (AID 1347108).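 Also: series mostly up to about 46 µM; luminescence drop marks cytotoxic hits; nearly all actives have a fitted effect of over 70% in size.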 In short, it runs like this:
as §3

Assay [10] is described as follows: qHTS of pediatric cancer cell lines to identify multiple opportunities for drug repurposing: Confirmatory screen for NB1643 cells (AID 1347109).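 Also: plate controls were DMSO for no effect and bortezomib for full effect; nearly all actives have a fitted effect of over 45% in size.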 In short, it runs like this:
as §1

Results filed as inconclusive are left out. Some compounds were tested as several samples or in several runs, with calls that do not always agree. Unmarked numbers belong to inactive results. Active and inactive are the calls of the source. Calls follow the shape of the dose curve; as a rule, active = well fitted curve in the direction sought with a large enough effect; inconclusive = small, poorly fitted or top-dose-only effect, or another doubt; inactive = no such curve, though single readings can be large; an effect the other way counts as inactive or inconclusive.

For `O=C(OC1C[C@H]2CC[C@@H](C1)[N+]21CCCC1)C(O)(c1ccccc1)c1ccccc1` (stereo not given in full), the Potency result in [1], in assay [2], in [3], in assay [4], in [5] and in assay [6] was “inactive” in each case. Moreover, the Potency result in assay [7], in [8] and in assay [9] was “inactive” in each case.

For the compound `NC(=O)Cc1cccc(C(=O)c2ccccc2)c1N`, the Potency result in assay [1], in [2], in assay [3], in [4], in [5] and in [6] was “inactive” throughout. Moreover, the Potency entry in assay [7], in assay [8] and in assay [9] was “inactive” in each case.

`C[C@H](Cn1cnc2c(N)ncnc21)OCP(=O)(O)O`: the Potency entry in assay [1], in [2], in [3], in assay [4], in [5] and in assay [6] was “inactive” in each case. Moreover, the Potency result in [7], in assay [8] and in assay [9] was “inactive” in each case.

Consider `CC(C)c1ccc2oc3nc(N)c(C(=O)O)cc3c(=O)c2c1`, for which the Potency result in [1], in assay [2], in assay [3], in assay [4], in assay [5] and in assay [6] was “inactive” each time. The Potency entry in assay [7], in assay [8] and in assay [9] was “inactive” throughout.

Consider `Cc1nc2n(c(=O)c1CCN1CCC(c3noc4cc(F)ccc34)CC1)CCCC2`, for which the Potency result in [1], in [2], in [3], in assay [4], in assay [5] and in assay [6] was “inactive” in each case. Further, the Potency result in assay [7], in [8] and in assay [9] was “inactive” each time.

On to `Nc1ccc(S(N)(=O)=O)cc1`, for which the Potency entry in [1], in assay [2], in [3], in assay [4], in assay [5] and in assay [6] was “inactive” each time. Moreover, the Potency result in assay [7], in assay [8] and in [9] was “inactive” throughout.

`Cc1cc2c(s1)Nc1ccccc1N=C2N1CCN(C)CC1`: the Potency entry in [1], in [2], in [3], in assay [4], in assay [5] and in assay [6] was “inactive” each time. The Potency result in [7], in assay [8] and in assay [9] was “inactive” in each case.

For the compound `CC(C)[C@H](N)C(=O)OCCOCn1cnc2c(=O)[nH]c(N)nc21`, the Potency result in assay [1], in assay [2], in assay [3], in assay [4], in assay [5] and in assay [6] was “inactive” in each case. Besides, the Potency entry in [7], in [8] and in assay [9] was “inactive” in each case.

Turning to `N=C(N=C(N)N)N1CCOCC1`, the Potency entry in assay [1], in assay [2], in assay [3], in assay [4], in [5] and in assay [6] was “inactive” throughout. The Potency entry in [7], in assay [8] and in assay [9] was “inactive” each time.

Regarding `COc1cc2c(cc1OC)C1CC(=O)C(CC(C)C)CN1CC2` (stereo not given), the Potency entry in assay [1], in assay [2], in assay [3], in [4], in assay [5] and in assay [6] was “inactive” each time. Also, the Potency result in assay [7], in assay [8] and in assay [9] was “inactive” each time.

Take `O=C(O)c1cccc(-c2noc(-c3ccccc3F)n2)c1`: the Potency result in assay [1], in [2], in assay [3], in assay [4], in assay [5] and in assay [6] was “inactive” each time. Besides, the Potency result in assay [7] and in assay [8] was “inactive” in each case.

Turning to `CCCCCCCCCCCCCCCCCCCCCCO`, the Potency result in assay [1], in [2], in [3], in [4], in assay [5] and in assay [6] was “inactive” in each case. Also, the Potency result in assay [7], in [8] and in assay [9] was “inactive” in each case.

`O=P(O)(O)C(O)(Cn1ccnc1)P(=O)(O)O`: the Potency entry in assay [1], in assay [2], in [3], in [4], in [5] and in assay [6] was “inactive” each time. Also, the Potency result in assay [7], in [8] and in assay [9] was “inactive” in each case.

Regarding `CC(=O)Nc1ccc(O)cc1`, the Potency result in assay [1], in [2], in [3], in assay [4], in assay [5] and in [6] was “inactive” in each case. The Potency entry in [7], in assay [8] and in assay [9] was “inactive” in each case.

For the compound `Cc1nc(-c2ccc(OCC(C)C)c(C#N)c2)sc1C(=O)O`, the Potency entry in assay [1], in [2], in assay [3], in assay [4], in [5] and in [6] was “inactive” in each case. The Potency result in assay [7], in assay [8] and in [9] was “inactive” each time.

For the compound `CCN(CCO)CCCC(C)Nc1ccnc2cc(Cl)ccc12` (stereo not given), the Potency in assay [1] is 3.72 µM (active). Also, the activity change, negative = cytotoxic in [1] is 22.8% [at 4.84 µM]; in assay [4] it was -4.93% [at 6.18 µM]; in assay [5], 5.84% [at 4.84 µM]; in assay [6] it was 6.76% [at 4.84 µM]. The Potency result in assay [2], in [3], in assay [7], in assay [8], in [9] and in assay [10] was “inactive” throughout.

For `CC(=O)NC[C@H]1CN(c2ccc(N3CCOCC3)c(F)c2)C(=O)O1`, the Potency result in assay [1], in assay [2], in [3], in assay [4], in [5] and in assay [6] was “inactive” throughout. For the same compound, the Potency result in assay [7], in [8] and in [9] was “inactive” throughout.

As to `CC1=C(C(=O)O)N2C(=O)[C@@H](NC(=O)[C@H](N)C3=CCC=CC3)[C@H]2SC1`, the Potency result in assay [1], in [2], in [3], in assay [4], in [5] and in assay [6] was “inactive” throughout. In addition, the Potency entry in assay [7], in [8] and in assay [9] was “inactive” each time.

For the compound `CCOC(=O)C(C)Oc1cccc2c(=O)n(CC(=O)Nc3ccc4c(c3)OCCO4)ccc12` (stereo not given), the Potency entry in assay [1], in assay [2], in assay [3], in assay [4], in assay [5] and in assay [6] was “inactive” in each case. Moreover, the Potency entry in assay [7], in [8] and in [9] was “inactive” in each case.

Consider `Cc1cc(=O)oc2cc(O)ccc12`, for which the Potency result in [1], in assay [2], in assay [3], in assay [4], in assay [5] and in assay [6] was “inactive” each time. Besides, the Potency entry in assay [7], in [8] and in [9] was “inactive” in each case.

Regarding `CCOC(=O)c1c(C)n(C)c2ccc(O)cc12`, the Potency result in [1], in assay [2], in assay [3], in [4], in [5] and in [6] was “inactive” each time. The Potency result in assay [7], in [8] and in assay [9] was “inactive” in each case.
